According to PubChem BioAssay AID2669 (National Center for Advancing Translational Sciences (NCATS), 2010):
Where “and” joins values, the source holds several entries; their conditions need not be identical. Equal values may be shown once. Results filed as inconclusive are left out. Calls of active or inactive are those of the source. The call rests on the fitted dose curve; in most records, active means well fitted inhibition curve with a large enough effect; inconclusive means small, poorly fitted or top-dose-only effect, or effect the other way; inactive means flat fitted curve, though single readings scatter.

Assay: qHTS Assay Multiplex Screening to Identify Dual Action Probes in a Cell Model of Huntington: Cytoprotection (Protease relase)
Details: PC12 HttQ103 cells, Cytotox-Glo protease release, 40 h; series mostly up to 46.1 µM
Source text: NIH Chemical Genomics Center [NCGC]
NIH Molecular Libraries Probe Production centers Network [MLPCN]
Assay Submitter (PI): Wei Zheng
Huntington's disease is a neurodegenerative disorder caused by a trinucleotide repeat expansion in Exon 1 of the Huntingtin gene. The CAG trinucleotide encodes glutamine and polyglutamine expansions cause cell death in selective areas of the brain. Huntington polyglutamine repeats have the tendency to form aggregates which are observable in later stages of the disease. The exact nature of the aggregates, whether toxic, protective, or insignificant, is unclear.
A stable PC12 cell line containing a gene fusion of Exon 1 of the Huntingtin gene linked to GFP under the control of the inducible ecdysone promoter were used as the cell-based model of Huntington Disease for high throughput screening. Exon 1 of the Huntingtin gene contained an expansion of 103 polyglutamines (Q103) which, when expressed, caused cell death and distinct, bright GFP aggregates. The amount of cell death and the size and intensity of GFP aggregates increased over time and induction level. In the primary screen, cell death were quantified with a measurement of ATP content in the cells. A maximal 40-50% of cell death was observed when the Huntington gene was induced in this cell line.
We optimized this assay in a homogeneous 1536 well format. A quantitative high throughput screen (qHTS) was conducted on the PC12 cells which were induced to express the toxic fusion construct. Small molecules which prevented cell death were considered hits, and were further studied. The present assay is an alternate assay for cytoprotection using Promega's Cytotox-Glo reagent.
PC12 cells stably containing a construct with an ecdysone inducible promoter expressing GFP fused to the exon 1 of HTTQ103 (Huntington protein which containing a 103 ployglutamine expansion) were used.
NCGC Assay Protocol Summary:
Sequence, Parameter, Description
1, Reagent, 5 uL 1500 cells/well 1536 TC treated White clear bottom plate
2, Compound, 23 nL Tebufenozide inducer (100 nM final) to all columns
3, Compound, 23 nL 40 uM to 0.5 nM Libraries
5, Reagent, 2 ul Promega's Cytotox-Glo assay reagent
6, Detector, 4 sec integration with a Viewlux Luminescent
Media consisted of phenol red free DMEM + 5% equine serum (Hyclone # SH30072.03 ), 5% supplemented Bovine Calf Serum (Hyclone # SH30074.03 ), 1x pen/strep, no G418

| Structure (SMILES) | Potency |
| --- | --- |
| Cn1nnnc1Sc1ncnc2scc(-c3ccsc3)c12 | 7.94 µM (active) |
| Cc1cccc(-c2csc3ncnc(Sc4nnnn4C)c23)c1 | 14.1 µM (active) |
| COc1ccc(-c2csc3ncnc(Sc4nnnn4C)c23)cc1 | 11.2 µM (active) |
| CC(=O)Nc1ccc(S(=O)(=O)N2CCSC2c2ccccc2)cc1 (stereo not given) | inactive |
| CCOC(=O)c1sc2nc(N3CCOCC3)c3c(c2c1N)CC(C)(C)N(C)C3 | inactive |
| C[C@]12CC[C@@H]3c4ccc(OC(=O)c5ccccc5)cc4CC[C@H]3[C@@H]1CC[C@@H]2O | inactive |
| Cn1nnnc1Sc1ncnc2scc(-c3ccccc3F)c12 | 12.6 µM (active) |
| CCN(CC)CCNc1ccc(CO)c2sc3ccccc3c(=O)c12 | 10 µM (active) |
| Cn1nnnc1Sc1ncnc2scc(-c3ccc(C#N)cc3)c12 | 8.91 µM (active) |
| N#Cc1c(C(F)(F)F)cc(-c2cccc(Cl)c2)[nH]c1=O | 2.51 µM (active) |
| COc1c(F)c(F)c(C(=O)Nc2ccc3oc(-c4ccncc4)nc3c2)c(F)c1F | inactive |
| Cn1nnnc1Sc1ncnc2scc(-c3ccc(C(=O)OC(C)(C)C)cc3)c12 | 14.1 µM (active) |
| Cn1nnnc1Sc1ncnc2scc(-c3ccc4c(c3)OCO4)c12 | 10 µM (active) |
| CS(=O)(=O)c1ccc([C@H](O)[C@H](CO)NC(=O)C(Cl)Cl)cc1 | inactive |
| N#CCCn1c(Cl)nc2ccccc21 | inactive |
| O=C(O)c1cccc(COc2ccc(CO)cc2Cl)c1 | 0.501 µM (active) |
| N#Cc1ccsc1NC(=O)CSc1ncnc2ccccc12 | inactive |
| Cc1ccc(-c2csc3ncnc(Sc4nnnn4C)c23)cc1 | 14.1 µM (active) |
| Fc1cccc(Cl)c1Cn1nnc2c(-n3ccnc3)ncnc21 | inactive |
| O=C(Nc1ccc(Cl)cc1C(F)(F)F)C(Sc1cccc[n+]1[O-])c1ccccc1 (stereo not given) | inactive |

| Structure (SMILES) | Potency |
| --- | --- |
| Cn1nnnc1Sc1ncnc2scc(-c3ccc4ccccc4c3)c12 | 10 µM (active) |
| Cn1nnnc1Sc1ncnc2scc(-c3ccc[nH]3)c12 | 8.91 µM (active) |
| Cn1nnnc1Sc1ncnc2scc(-c3ccccc3C#N)c12 | 15.8 µM (active) |
| O=C1Cc2c([nH]c3ccc(Br)cc23)-c2ccccc2N1 | 2.24 µM (active) and 3.55 µM (active) |
| Cc1[nH]nc2c1C(c1cccc(O)c1)C1=C(CC(C)(C)CC1=O)N2 (stereo not given) | inactive |
| Cc1cccc(OCc2nc(C)cc(=O)[nH]2)c1 | 10 µM (active) |
| COC(=O)CNC(=O)C1CCN(C(=O)OCc2ccccc2)CC1 | 1.41 µM (active) |
| Cn1nnnc1Sc1ncnc2scc(-c3cc4ccccc4o3)c12 | 7.08 µM (active) |
| NC(=O)c1sc2nc3c(c(-c4cccs4)c2c1N)CCCCC3 | inactive |
| C=C(C)C(=O)OCCCCCCOc1ccc(C(=O)O)cc1 | 2.24 µM (active) |
| Cn1nnnc1Sc1ncnc2scc(-c3ccc(F)cc3)c12 | 15.8 µM (active) |
| O=C(c1ccccc1)c1ccc2n1CCC2C(=O)O (stereo not given) | 3.98 µM (active) |
| Cn1nnnc1Sc1ncnc2scc(-c3cccc(C#N)c3)c12 | 10 µM (active) |
| Cc1csc(N/N=C/c2ccc(O)c([N+](=O)[O-])c2)n1 | 1.78 µM (active) |
| CCOC(=O)c1sc2nc(N3CCOCC3)c3c(c2c1N)CCN(C)C3 | inactive |
| COc1cc2nc(N3CCN(C(=O)C4CCCO4)CC3)nc(N)c2cc1OC (stereo not given) | 4.47 µM (active) |
| COc1ccc(NC(=O)c2sc(SC)nc2N)cc1 | 4.47 µM (active) |
| O=C(NCc1ccco1)c1cc2ccc(O)cc2oc1=O | 2.82 µM (active) |
| Cc1noc(C)c1COC(=O)Cc1ccc(Cl)cc1 | inactive |
| C=CS(=O)(=O)c1ccc(Oc2ccc(S(=O)(=O)C=C)cc2)cc1 | 10 µM (active) |
